Experimental data: PubChem BioAssay AID1347044 (National Center for Advancing Translational Sciences (NCATS), 2019)
The campaign covered roughly 1,400 compounds. About 1,100 (79%) were called active. Not shown: some 20% with an inconclusive outcome. Calls come from the whole dose curve. The set was probably picked from earlier hits. The list is a sample of the results.

molecular target: Atrial natriuretic peptide receptor 1 (Homo sapiens) (UniProt P16066); test: Natriuretic polypeptide receptor (hNpr1) antagonism - Confirmation; details: HEK293 hNpr1 cGMP GloSensor luminescence, ANP-stimulated; note: nearly all actives have a fitted effect of over 70% in size
Description: In order to identify small molecular compounds that inhibit the hNpr1 receptor we developed a high-throughput assay to measure inhibition of the guanylate cyclase activity of the receptor. cGMP production was measured using a circular permutated Firefly luciferase (FLuc) enzyme functionally linked to the cGMP binding domain of human phosphodiesterase 5 (GloSensor technology pGS-40F, (Fan, F. et al. 2008). The cGMP-sensor was expressed in human embryonic kidney 293 (HEK-293) cells and FLuc activity was measured after stimulation with hNrp agonist peptide. hNrp agonists activates the receptor's associated guanylyl cyclase (GC) domain producing cGMP which then binds to the GloSensor resulting in FLuc activation, the enzymatic activity of which can be measured as bioluminescence with addition of luciferin substrate. A cytotoxicity counter-screen using the HEK-hNpr1-cGMP-sensor cells was also performed on the follow-up compounds. F. Fan, B. F. Binkowski, B. L. Butler, P. F. Stecha, M. K. Lewis, K. V. Wood, Novel genetically encoded biosensors using firefly luciferase. ACS Chem Biol 3, 346-351 (2008).
PROTOCOL TABLES (as described by Inglese J, Shamu CE and Guy RK. 2007) SEQUENCE No. (e.g., 1, 2, 3, etc.); PARAMETER (e.g., Cells, Incubation, Reagent, etc.); VALUE and DESCRIPTION. GLOSENSOR PROTOCOL 1. Cells. Seed 1500 HEK293 cGMP-sensor cells expressing hNpr1 per well in 4uL into Greiner 1536-well white/solid bottom high base, tissue culture-treated plates. 2. Incubation. Incubate plated cells at 37C in 5% CO2, 95% RH overnight. 3. Reagent. Add 1uL per well GloSensor reagent from Promega (2% final concentration) or CO2 independent media vehicle control to respective columns of Greiner 1536-well plates. 4. Incubation. Incubate plated cells at room temperature for 2 h, protect from light. 5. Compounds. Library compounds and A-71915 control added at 23 nL per well, transferred by Pin Tool. 6. Incubation. Incubate plated cells for 30 min. at room temperature, protect from light. 7. Detector. GloSensor baseline pre-read luminescence measured using CCD-based camera (Viewlux). 8. Compound. Add 1uL of hNppA peptide to 0.1 nM final concentration to stimulate hNpr1 or CO2 independent media as vehicle control. 9. Incubation. Incubate treated cells at room temperature for 20 min., protect from light. 10. Detector. GloSensor post-hNppA luminescence measured using CCD-based camera (Viewlux). NOTES (numbers refer to Sequence numbers above) 1. HEK293 cells expressing hNpr1 and GIP/pGS-40F grown to 85-95% confluence (48-72 h) in T175 culture flasks (CO2 independent media supplemented with 10% FBS, 1% Pen/Strep antibiotics and 1 ug/mL puromycin). Trypsinize and harvest cells from T175 culture flasks and filter through 40 um cell strainer. Cells counted with Invitrogen Countess (30,000,000 - 50,000,000 cells/flask). Cells diluted to a final concentration of 375 cells/uL in CO2 independent media and a Millipore multidrop used to dispense 1500 cells per well (4uL/well) into 13 1536-well Greiner White/Solid bottom, high base tissue-culture treated (TC) plates and one Aurora 1536-well Black/Clear bottom, low base, TC plate (for visual inspection of cell health throughout the duration of the assay). 2. Cells incubated overnight at ambient temperature, 24 h. at 37C in 95% RH incubator protected from light, covered with metal lid with gas-exchange holes. 3. […]
Potency is the fitted concentration of half-maximal effect.

Chain of Atrial natriuretic peptide receptor 1 (Homo sapiens) (P16066 whole entry, looked up, the tested form may be a part): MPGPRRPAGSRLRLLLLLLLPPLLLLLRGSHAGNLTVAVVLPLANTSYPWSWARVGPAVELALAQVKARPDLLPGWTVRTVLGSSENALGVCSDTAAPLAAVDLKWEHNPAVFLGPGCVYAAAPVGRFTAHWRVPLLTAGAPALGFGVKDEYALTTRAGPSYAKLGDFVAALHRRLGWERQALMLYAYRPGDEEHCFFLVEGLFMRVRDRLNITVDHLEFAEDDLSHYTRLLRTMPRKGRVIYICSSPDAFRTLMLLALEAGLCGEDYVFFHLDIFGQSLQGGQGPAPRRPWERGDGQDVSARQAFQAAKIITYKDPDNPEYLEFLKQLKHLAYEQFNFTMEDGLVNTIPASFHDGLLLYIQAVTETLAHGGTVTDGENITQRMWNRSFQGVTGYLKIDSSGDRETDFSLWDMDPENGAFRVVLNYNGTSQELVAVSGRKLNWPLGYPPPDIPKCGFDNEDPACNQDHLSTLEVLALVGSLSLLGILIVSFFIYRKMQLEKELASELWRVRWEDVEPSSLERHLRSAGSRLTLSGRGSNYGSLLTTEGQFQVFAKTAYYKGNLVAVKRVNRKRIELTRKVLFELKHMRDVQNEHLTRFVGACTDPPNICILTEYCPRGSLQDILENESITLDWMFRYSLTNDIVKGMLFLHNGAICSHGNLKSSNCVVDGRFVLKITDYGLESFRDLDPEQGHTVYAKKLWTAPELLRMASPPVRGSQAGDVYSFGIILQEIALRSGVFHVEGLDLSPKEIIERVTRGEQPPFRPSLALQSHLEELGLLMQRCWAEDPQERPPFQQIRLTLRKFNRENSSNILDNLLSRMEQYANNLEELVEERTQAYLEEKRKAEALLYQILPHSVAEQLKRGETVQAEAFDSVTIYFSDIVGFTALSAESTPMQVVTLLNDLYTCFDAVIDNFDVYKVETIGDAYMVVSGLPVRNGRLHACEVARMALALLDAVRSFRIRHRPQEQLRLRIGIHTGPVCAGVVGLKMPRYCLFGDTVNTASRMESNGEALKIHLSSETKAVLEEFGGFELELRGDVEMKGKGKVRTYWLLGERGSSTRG

Structure (SMILES) | Potency
COc1cc2c(cc1OCc1ccncc1)NC(=O)C21CCN(c2ncc(F)cn2)CC1 | 39.6 µM (active)
CCC(CC)c1cc([C@H]2CN3CC[C@H]2C[C@@H]3CNC(=O)NCc2ccccc2)nc(-c2ccncc2)n1 | 19.3 µM (active)
COc1cc2c(cc1Oc1cccc(N(C)C)c1)NC(=O)C21CCN(Cc2ccccn2)CC1 | 21.7 µM (active)
COc1cc2c(cc1Oc1cccc(N(C)C)c1)NC(=O)C21CCN(CCC(C)C)CC1 | 35.3 µM (active)
COc1cc2c(cc1Oc1cccc(N(C)C)c1)NC(=O)C21CCN(c2cnccn2)CC1 | 21.7 µM (active)
